Source: PubChem BioAssay
The sample as a whole holds a higher share of hits than the screen did.
Cruzain inh noDet = qHTS Assay for Promiscuous and Specific Inhibitors of Cruzain (without detergent); Cruzipain (Trypanosoma cruzi), P25779; 200,000 tested, 2.3% active; Potency, µM, for the others: max response, negative = inhibition, most hits filed as inhibitors; purified cruzain, Z-FR-AMC fluorescence, no detergent; AID 1476, 2009;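 note: plate controls were enzyme without inhibitor for no effect and buffer without enzyme for full effect; nearly all actives have a fitted effect of over 40% in size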
Target sequence (P25779 123-467 limits assumed): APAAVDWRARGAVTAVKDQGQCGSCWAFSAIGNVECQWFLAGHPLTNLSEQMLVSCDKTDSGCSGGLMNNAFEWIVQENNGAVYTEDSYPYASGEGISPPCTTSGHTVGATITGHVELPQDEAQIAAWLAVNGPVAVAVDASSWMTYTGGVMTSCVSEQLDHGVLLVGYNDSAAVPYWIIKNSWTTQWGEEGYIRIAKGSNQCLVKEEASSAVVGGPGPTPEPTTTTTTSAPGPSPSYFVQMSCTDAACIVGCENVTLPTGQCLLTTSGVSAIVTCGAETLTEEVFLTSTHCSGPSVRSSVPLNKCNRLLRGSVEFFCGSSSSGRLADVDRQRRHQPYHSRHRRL
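Detergent-free condition (0.00005% Triton X-100) in acetate buffer pH 5.5 with DTT. 1.5 nM enzyme and compound were pre-mixed 15 min, then 2 uM Z-FR-AMC substrate added; reaction progress from fluorescence change between first and third reads (60 s).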
NS1 function inh = qHTS Assay for Inhibitors of Influenza NS1 Protein Function; Potency, µM (series often up to 46.1 µM), for the others: top-dose activity, positive = more growth; 270,000 tested, 0.4% active; calls by dose curve; note: actives are rising curves; nearly all actives have a fitted effect of over 50% in size
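In this qHTS, NS1 from influenza A is expressed in budding yeast, where it slows growth. Cells are switched from glucose to 2% galactose medium (pH 6.0, -URA), treated with compound, and growth recovery is read at OD600.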
Cruzain Triton = qHTS Assay for Promiscuous and Specific Inhibitors of Cruzain (with detergent). Cruzipain (Trypanosoma cruzi), P25779. AID 1478, 2009. Potency, µM, inactives show max response, negative = inhibition, hits mostly inhibitors. 200,000 tested, 0.43% active. purified cruzain, Z-FR-AMC fluorescence, 0.01% Triton;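 note: plate controls were neutral wells for no effect and buffer without enzyme for full effect; nearly all actives have a fitted effect of over 40% in size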
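Read-out: AMC fluorescence (360 nm excitation, 450 nm emission), four reads over 2 min, first-to-third difference used. Conditions: cruzain 1.5 nM, Z-FR-AMC 2 uM, pH 5.5 acetate, 5 mM DTT, 0.01% Triton X-100.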
Starred values were filed as active, the others as inactive. Unless noted, calls come from the whole dose curve; as a rule, active = well fitted curve in the direction sought with a large enough effect; inconclusive = small, poorly fitted or top-dose-only effect, or another doubt; inactive = no such curve, though single readings can be large; an effect the other way counts as inactive or inconclusive. Potency is the fitted concentration of half-maximal effect.

How did Cc1cc(C(=O)COC(=O)CNC(=O)c2ccc(Cl)c(Cl)c2)c(C)n1Cc1ccco1 do in these assays?
Cruzain inh noDet: -12%; NS1 function inh: 3%; Cruzain Triton: 10µM*

What do the screens show for `CC(=O)Nc1c(C)nn(-c2ccccc2)c1N1CCC(C(=O)NCc2ccccc2Cl)CC1`?
Cruzain inh noDet: 15%; Cruzain Triton: 28µM*

Results for Cc1ccc2[nH]c(=O)c(CN(CCc3ccccc3)Cc3nnnn3CC3CCCO3)cc2c1 (configuration not stated) ?
Cruzain inh noDet: 24%; NS1 function inh: -12%; Cruzain Triton: -7%

Results for Cc1ccc2c(c1)C(c1ccc([N+](=O)[O-])cc1)=NNC(c1ccc(Br)cc1)=N2 ?
Cruzain inh noDet: inconclusive; NS1 function inh: 13%; Cruzain Triton: 0%

Results for CCOC(=O)C1=C(CNCc2ccccc2)NC(=O)NC1c1ccc(C)cc1 (configuration not stated) ?
Cruzain inh noDet: -16%; Cruzain Triton: -4%

How did CCOc1ccc(-c2nn(-c3ccccc3)cc2/C=C2\SC(=S)N(C3CCS(=O)(=O)C3)C2=O)cc1 (configuration not stated) do in these assays?
Cruzain inh noDet: 7.9µM*; NS1 function inh: 12%; Cruzain Triton: -12%

Results for CC1CCN(C(=O)CSc2nc(-c3ccccc3)no2)CC1 ?
Cruzain inh noDet: 5%; Cruzain Triton: -8%

How did Cc1cccc(NC(=O)Cn2c(=O)n(Cc3ccc(C(=O)NCc4ccc5c(c4)OCO5)cc3)c(=O)c3ccccc32)c1 do in these assays?
Cruzain inh noDet: 4µM*; Cruzain Triton: 6%

What do the screens show for `COc1ccc(C2C(C(C)=O)=C(C)N=c3s/c(=C/c4ccc5c(c4)OCO5)c(=O)n32)cc1` (configuration not stated)?
Cruzain inh noDet: 10µM*; NS1 function inh: -7%; Cruzain Triton: -6%

What do the screens show for `CC(/C=C/c1ccccc1)=N/O`?
Cruzain inh noDet: inconclusive; NS1 function inh: 0%; Cruzain Triton: inconclusive

What do the screens show for `CC1(C)CC(=O)c2cc(C(=O)NCc3ccco3)c(=O)n(-c3ccc(Cl)cc3)c2C1`?
Cruzain inh noDet: 22%; NS1 function inh: 2%; Cruzain Triton: -6%

What do the screens show for `CCC(Sc1nc2nccnc2c(=O)n1Cc1ccccc1Cl)C(=O)NC1CCCCC1` (configuration not stated)?
Cruzain inh noDet: 11%; Cruzain Triton: -2%

What do the screens show for `CCn1c(=O)c(C(=O)NNS(=O)(=O)c2ccc(C)cc2)c(O)c2ccccc21`?
Cruzain inh noDet: 0%; NS1 function inh: 4%; Cruzain Triton: -7%

How did c1ccc(CCNC2=NCCS2)cc1 do in these assays?
NS1 function inh: 3%

Results for CCOC(=O)c1ccc(NC(=O)c2cc3sccc3n2Cc2ccc(Cl)cc2)cc1 ?
Cruzain inh noDet: 10µM*; Cruzain Triton: 2%

What do the screens show for `CCN(C(=O)Cn1c(=O)n(Cc2ccc3c(c2)OCO3)c(=O)c2ccc(C(=O)NC3CCCCC3)cc21)c1cccc(C)c1`?
Cruzain inh noDet: 32µM*; Cruzain Triton: -3%

Results for Cc1sc(NC(=O)CN(C)C2CCCCC2)nc1-c1ccc2c(c1)CCN2S(=O)(=O)c1ccccc1 ?
Cruzain inh noDet: 32µM*; NS1 function inh: 24%; Cruzain Triton: -5%

Results for COc1ccccc1NC(=O)C1=C(C)NC(SCC(=O)c2ccccc2)=C(C#N)C1c1ccco1 (configuration not stated) ?
Cruzain inh noDet: 16µM*; NS1 function inh: -4%; Cruzain Triton: -4%

Results for O=C(N/N=C/c1cccc([N+](=O)[O-])c1)c1cc2c(ccc3ccccc32)o1 ?
Cruzain inh noDet: 10µM*; NS1 function inh: 4%; Cruzain Triton: -13%

How did CCOC(=O)c1oc2ccccc2c1NC(=O)C1CCCCC1 do in these assays?
Cruzain inh noDet: -24%; NS1 function inh: 10%; Cruzain Triton: 7%

How did COc1ccc(NC(=O)CN(C)S(=O)(=O)c2ccc3c(c2)CCCN3C(C)=O)cc1Cl do in these assays?
Cruzain inh noDet: 14%; Cruzain Triton: -3%

Results for Cc1cccc(/C=C/C(=O)c2ccc(NC3=NCCCS3)cc2)c1 ?
Cruzain inh noDet: -11%; NS1 function inh: -29%; Cruzain Triton: -10%

Results for CCNc1nc(-c2cc(C)n(Cc3ccco3)c2C)cs1 ?
NS1 function inh: 0%

Results for O=C(O)c1cc2c(cc1S(=O)(=O)O)[C@H]1[C@@H](C3[C@H]2[C@@]2(Cl)C(Cl)=C(Cl)C3(Cl)C2(Cl)Cl)[C@]2(Cl)C(Cl)=C(Cl)C1(Cl)C2(Cl)Cl (some centres not stated) ?
Cruzain inh noDet: 13%; NS1 function inh: inconclusive; Cruzain Triton: -1%

What do the screens show for `COc1ccc2c(c1)O[C@H](c1ccc3c(c1)OCO3)[C@@H](OC(=O)NS(=O)(=O)c1ccc(C)cc1)C2=O`?
Cruzain inh noDet: -3%; Cruzain Triton: 3%

Results for CCn1cc2c(n1)-c1c(oc(C(=O)Nc3ccc(Br)cc3F)c1C)CC2 ?
Cruzain inh noDet: 10%; Cruzain Triton: -3%

What do the screens show for `COc1ccc(NC(=O)c2oc3ccccc3c2NC(=O)Cc2coc3ccc(C)cc23)cc1`?
Cruzain inh noDet: 25µM*; Cruzain Triton: -5%

Results for Cc1cccc(OCCn2cc(/C=N/NC(=O)c3ccncc3)c3ccccc32)c1 ?
Cruzain inh noDet: inconclusive; NS1 function inh: 31%; Cruzain Triton: -8%
